Source: PubChem BioAssay (The Scripps Research Institute Molecular Screening Center)
Sampled rows, rich in hits. Any-hit rate of the full collection: about 1.8%.
LYPLA1 counter: LYPLA1 (human) inhibition in PME1 counter-screen. O75608. recombinant LYPLA1, FP-Rh probe fluorescence polarization. inhibition, % at 5.9 µM. actives 0.16% (n = 320,000). AID 2174;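 active means inhibition above the mean of all tested compounds plus 3 SD, set per campaign, cut at about 14% in these data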;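 further: inhibitors block serine hydrolase probe labeling of LYPLA1 so polarization falls; 0% = enzyme with DMSO and 100% = wells lacking LYPLA1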
Target sequence (O75608 whole entry, looked up): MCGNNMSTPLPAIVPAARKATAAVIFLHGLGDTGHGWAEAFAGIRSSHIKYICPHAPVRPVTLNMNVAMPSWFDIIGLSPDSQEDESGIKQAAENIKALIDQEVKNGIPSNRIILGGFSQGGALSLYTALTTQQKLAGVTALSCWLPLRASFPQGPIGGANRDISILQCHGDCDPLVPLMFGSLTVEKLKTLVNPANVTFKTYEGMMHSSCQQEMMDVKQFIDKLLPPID
PP1 inh: PP1-alpha (human) inhibition in PP5 counter-screen | P62136 | purified PP1alpha, OMFP fluorescence | inhibition, % at 6.7 µM | actives 0.9% (n = 320,000);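 active means inhibition above the mean inhibition of all tested compounds plus 3 SD, computed separately for each screening campaign, cut at about 15% in these data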
Fam108B counter: blocks mouse Fam108B hydrolase in RBBP9 counter-screen; recombinant Fam108B, FP-Rh probe fluorescence polarization; inhibition, % at 9.51 µM; actives 0.33% (n = 300,000); AID 1947;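 active means inhibition above the screen mean inhibition plus 3 SD, computed separately per campaign, cut at about 18% in these data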;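 further: inhibitors lower polarization as less probe binds the enzyme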
LYPLA2 inh: blocks human lysophospholipase 2, a PME1 counter-screen; AID 2177; O95372; recombinant LYPLA2, FP-Rh probe fluorescence polarization; inhibition, % at 5.9 µM; actives 0.38% (n = 320,000);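 active means inhibition above the screen-wide mean plus 3 SD, limit set per campaign, cut at about 26% in these data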;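 further: 0% = LYPLA2 with DMSO and 100% = wells lacking LYPLA2 enzyme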
PP5 primary: blocks human protein phosphatase 5 activity | P53041 | purified PP5c, OMFP substrate fluorescence | inhibition, % at 6.7 µM | actives 0.18% (n = 320,000);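 active means inhibition above the campaign's mean inhibition across all tested compounds plus 3 SD, cut at about 9.5% in these data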;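 further: 0% = DMSO only and 100% = 100 µM cantharidin control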
PME-1 primary: blocks human protein phosphatase methylesterase 1; Q9Y570; recombinant PME-1, FP-Rh probe fluorescence polarization; inhibition, % at 5.9 µM; actives 0.53% (n = 320,000);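 active means inhibition above the campaign mean of all compounds plus 3 SD, cut at about 26% in these data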;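 further: competitive labeling of PME-1 active site by serine hydrolase directed probe; 0% = PME-1 with DMSO and 100% = wells lacking PME-1 enzyme; inhibitors block probe labeling so polarization falls and inhibition rises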
Target sequence (Q9Y570 whole entry, looked up): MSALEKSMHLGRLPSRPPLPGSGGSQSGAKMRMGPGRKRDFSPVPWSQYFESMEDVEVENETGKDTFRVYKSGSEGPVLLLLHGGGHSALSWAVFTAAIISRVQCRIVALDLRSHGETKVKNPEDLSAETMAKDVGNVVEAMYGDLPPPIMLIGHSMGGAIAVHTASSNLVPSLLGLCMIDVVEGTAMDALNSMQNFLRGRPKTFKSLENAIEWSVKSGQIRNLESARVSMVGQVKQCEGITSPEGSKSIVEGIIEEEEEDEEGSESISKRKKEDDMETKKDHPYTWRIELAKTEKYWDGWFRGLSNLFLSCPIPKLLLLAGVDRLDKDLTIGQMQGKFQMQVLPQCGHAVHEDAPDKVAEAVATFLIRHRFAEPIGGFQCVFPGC
Fam108b confirm: Fam108b (mouse) hydrolase inhibition, confirmation assay; actives 44% (n = 930); recombinant Fam108b, FP-Rh probe fluorescence polarization; inhibition, % at 9.51 µM; shares compounds with Fam108B counter; AID 1978;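 active means inhibition above a limit from the primary screen, the mean over all compounds plus 3 SD, cut at about 19% in these data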;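 further: 0% = median of active Fam108b wells and 100% = catalytically dead S170A mutant; inhibitors free the probe so polarization falls as inhibition rises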
Fam108b ABPP HTS: mouse ABHD17B inhibition | recombinant Fam108b, gel-based ABPP, fluorophosphonate probe | actives 44% (n = 260) | shares compounds with Fam108B counter | inhibition, % at 20 µM; in the data active means inhibition above about 40%
PP5 inh confirm: PP5 (human) inhibition, confirmation; Purified PP5, fluorogenic phosphatase substrate, fluorescence; AID 2331; shares compounds with PP5 primary; actives 22% (n = 460); inhibition, % at 6.7 µM; in the data active means inhibition above about 9.5%
PP1 counter 3x: inhibits human PP1 phosphatase in PP5 counter-screen. AID 2355. inhibition, % at 6.7 µM. actives 4% (n = 460). PP1 enzyme, fluorescent phosphatase substrate. shares compounds with PP5 primary; in the data active means inhibition above about 16%
LYPLA1 confirm: LYPLA1 (human) inhibition, confirmation counter-screen | recombinant LYPLA1, FP-Rh probe fluorescence polarization | AID 2233 | inhibition, % at 5.9 µM | shares compounds with LYPLA1 counter | actives 69% (n = 480);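 active means mean inhibition across replicates above the hit cutoff set in the primary screen, cut at about 15% in these data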;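 further: loss of FP-Rh probe labeling of LYPLA1 seen as lower polarization; 0% = LYPLA1 with DMSO and 100% = wells lacking LYPLA1 enzyme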
LYPLA2 conf: LYPLA2 (human) inhibition, confirmation counter-screen; shares compounds with LYPLA2 inh; recombinant LYPLA2, FP-Rh probe fluorescence polarization; inhibition, % at 5.9 µM; actives 72% (n = 1,100); AID 2232;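 active means mean inhibition across replicates above the hit cutoff set in the primary screen, cut at about 26% in these data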;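 further: blocked labeling of the enzyme by serine hydrolase FP-Rh probe lowers polarization; 0% = enzyme with DMSO and 100% = wells lacking LYPLA2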
The depositor's hits bear a star.

How did O=C(Nc1cc(Sc2ccccn2)cc([N+](=O)[O-])c1)c1ccc([N+](=O)[O-])cc1 do in these assays?
LYPLA1 counter: -13; PP1 inh: 16*; Fam108B counter: 19*; LYPLA2 inh: 57*; PP5 primary: 5; PME-1 primary: 4; Fam108b confirm: 5; LYPLA2 conf: 13

How did CCCCCCCCOc1ccc(C2OC34CCCCC3C(C#N)(C#N)C2(C#N)C(=N)O4)cc1 (stereo unspecified) do in these assays?
LYPLA1 counter: 17*; PP1 inh: -1; Fam108B counter: 19*; LYPLA2 inh: 26*; PP5 primary: 0; PME-1 primary: 20; Fam108b confirm: -5; LYPLA1 confirm: 14*; LYPLA2 conf: 8

How did Cc1cc(N)ccc1-n1c(C)ccc1C do in these assays?
LYPLA1 counter: 56*; PP1 inh: 2; Fam108B counter: 42*; LYPLA2 inh: 85*; PP5 primary: 0; PME-1 primary: 90*; Fam108b confirm: 4; LYPLA1 confirm: 4; LYPLA2 conf: 4

What do the screens show for `COc1ccc(OC)c(S(=O)(=O)N2CCN(C(=O)c3cc(C4CC4)nn3-c3ccccc3)CC2)c1`?
LYPLA1 counter: -3; PP1 inh: 2; LYPLA2 inh: -1; PP5 primary: 1; PME-1 primary: 0

What do the screens show for `Cc1ccc(S(=O)(=O)/N=C2/C=C(Sc3ncn[nH]3)C(=O)c3ccccc32)cc1`?
LYPLA1 counter: 6; PP1 inh: 4; Fam108B counter: 80*; LYPLA2 inh: 47*; PP5 primary: 13*; PME-1 primary: 46*; Fam108b confirm: 65*; PP5 inh confirm: 23*; PP1 counter 3x: 24*; LYPLA2 conf: 57*

How did COc1cc(/C=C/C(=O)OCC(=O)N(C)C2CCS(=O)(=O)C2)ccc1OC(F)F (stereo unspecified) do in these assays?
LYPLA1 counter: -1; PP1 inh: -10; Fam108B counter: -3; LYPLA2 inh: -3; PP5 primary: 3; PME-1 primary: 0

Results for Oc1c(Br)cc(Br)cc1/C=N/n1c(-c2ccccc2)n[nH]c1=S ?
LYPLA1 counter: -1; PP1 inh: 0; Fam108B counter: -2; LYPLA2 inh: -1; PP5 primary: -1; PME-1 primary: -3

Results for O=C(O)c1cccc(-c2ccc(/C=N/Nc3ccc([N+](=O)[O-])cc3)o2)c1 ?
LYPLA1 counter: 10; PP1 inh: 6; Fam108B counter: 23*; LYPLA2 inh: 31*; PP5 primary: 5; PME-1 primary: 33*; Fam108b confirm: 20*; LYPLA2 conf: 27*

How did Oc1ccccc1-c1nc2c3ccccc3c3ccccc3c2[nH]1 do in these assays?
LYPLA1 counter: 6; PP1 inh: 1; Fam108B counter: 44*; LYPLA2 inh: 36*; PP5 primary: 5; PME-1 primary: 38*; Fam108b confirm: 53*; Fam108b ABPP HTS: 90*; LYPLA2 conf: 14

Results for COc1ccc(S(=O)(=O)N2CCCCCC2)cc1C(=O)Nc1ccccn1 ?
LYPLA1 counter: -4; PP1 inh: -2; Fam108B counter: 2; LYPLA2 inh: 6; PP5 primary: 1; PME-1 primary: -2

How did Cn1nc(-c2ccccn2)nc2c(=O)n(C)c(=O)nc1-2 do in these assays?
LYPLA1 counter: 92*; PP1 inh: 41*; Fam108B counter: 62*; LYPLA2 inh: 90*; PP5 primary: 17*; PME-1 primary: 36*; Fam108b confirm: 86*; Fam108b ABPP HTS: 0; LYPLA1 confirm: 89*; LYPLA2 conf: 92*

Results for CN1C(=O)NC(c2ccccc2[N+](=O)[O-])C2=C1CCCC2=O (stereo unspecified) ?
LYPLA1 counter: 73*; PP1 inh: -2; Fam108B counter: 68*; LYPLA2 inh: 94*; PP5 primary: 2; PME-1 primary: 84*; Fam108b confirm: 24*; LYPLA1 confirm: 28*; LYPLA2 conf: 74*

Results for CCC(CNc1cc(OC)cc2cccnc12)NC1CCCCC1 (stereo unspecified) ?
LYPLA1 counter: 23*; PP1 inh: 6; Fam108B counter: 30*; LYPLA2 inh: 30*; PP5 primary: 8; PME-1 primary: 38*; Fam108b confirm: 3; LYPLA1 confirm: 13; LYPLA2 conf: 43*

Results for O=C(CCCn1c(=S)[nH]c2cc3c(cc2c1=O)OCO3)N1CCN(c2ccc(Cl)cc2)CC1 ?
LYPLA1 counter: 2; PP1 inh: -6; Fam108B counter: -9; LYPLA2 inh: 11; PP5 primary: 6; PME-1 primary: 4

What do the screens show for `N=C1CCC(=N)c2c1c(O)c1ccccc1c2O`?
LYPLA1 counter: 31*; PP1 inh: -1; Fam108B counter: 39*; LYPLA2 inh: 42*; PP5 primary: 3; PME-1 primary: 64*; Fam108b confirm: 11; LYPLA1 confirm: 10; LYPLA2 conf: 25

Results for O=S(=O)(c1cccs1)N1CN(Cc2ccco2)c2nc3ccccc3nc21 ?
LYPLA1 counter: 30*; PP1 inh: 3; Fam108B counter: 28*; LYPLA2 inh: 38*; PP5 primary: -1; PME-1 primary: 34*; Fam108b confirm: 9; LYPLA1 confirm: 2; LYPLA2 conf: 8

What do the screens show for `COC(=O)N/N=C(\C)c1ccc(-n2ccnc2)cc1`?
LYPLA1 counter: -1; PP1 inh: -2; Fam108B counter: 2; LYPLA2 inh: -6; PP5 primary: 1; PME-1 primary: -3

Results for COc1ccccc1CC(=O)NNC(=O)c1ccco1 ?
LYPLA1 counter: 1; PP1 inh: 0; Fam108B counter: -3; LYPLA2 inh: 3; PP5 primary: 1; PME-1 primary: -4

How did COc1cccc(N=Nc2c(N)[nH]n3c(=O)cc(-c4ccccc4)nc23)c1 do in these assays?
LYPLA1 counter: 1; PP1 inh: 0; Fam108B counter: 8; LYPLA2 inh: 2; PP5 primary: 3; PME-1 primary: 7
